High-throughput results deposited in PubChem BioAssay by National Center for Advancing Translational Sciences (NCATS).
Hits are enriched below; roughly 21% of the tested compounds scored in any of these assays.
Sm TGR block: blocks Schistosoma mansoni thioredoxin glutathione reductase; purified TGR, DTNB reduction, TNB absorbance 405 nm; Potency, µM (titrated, usually from 114 µM), usual class: inhibitors; 360,000 tested, 3% active; AID 485364; further: nearly all actives have a fitted effect of over 60% in size
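Kinetic colorimetric format: TGR-catalysed, NADPH-driven DTNB reduction monitored via TNB absorbance. Enzyme dispensed at 20 nM; compound exposure 15 min at room temperature before reaction start.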
NS1 inh: inhibitors of influenza NS1 protein function | Potency, µM (highest dose often 46.1 µM) | 270,000 tested, 0.4% active | AID 2326; calls by dose curve; further: actives are rising curves; nearly all actives have a fitted effect of over 50% in size
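In this qHTS, NS1 from influenza A is expressed in budding yeast, where it slows growth. Cells are switched from glucose to 2% galactose medium (pH 6.0, -URA), treated with compound, and growth recovery is read at OD600.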
Pf growth 48h: inhibits P. falciparum growth in the first generation, 48 h; AID 504832; 310,000 tested, 5.9% active; P. falciparum luciferase growth in erythrocytes, 48 h; Potency, µM (titrated, usually from 28.7 µM), most hits filed as inhibitors
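In quantitative HTS format, infected erythrocytes bearing luciferase-reporter parasites were treated for a single generation at 37 C. Luminescence after adding detection reagent served as the growth measure.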
Shiga toxin inh: Shiga toxin inhibition; Vero cells, Shiga toxin protein synthesis inhibition reporter; inhibition, % at 38.7 µM; 290,000 tested, 9.2% active; in the data active means inhibition mostly above about 28%, no sharp cut-off; inactive means mostly below about 43%
CHX counter: affects cycloheximide protein synthesis inhibition readout, counter-screen. max response, %. AID 2314. 300,000 tested, 12% active. cell reporter, cycloheximide protein synthesis inhibition counterscreen; in the data active means max response mostly above about 13%, no sharp cut-off; inactive means mostly below about 14%; further: read at 38.3 µM for the half of the compounds with a filed dose
Pf growth 96h: P. falciparum growth inhibition at 96 hours. P. falciparum luciferase reporter growth, 96 h. Potency, µM (highest dose often 28.7 µM), most hits filed as inhibitors. 320,000 tested, 6.9% active. AID 504834
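Two parasite generations (96 h, 37 C, 5% CO2) of compound exposure in infected erythrocytes (0.05% parasitemia, 2% hematocrit). Luciferase-reporter P. falciparum; decreased luminescence indicates inhibited growth, aimed at apicoplast-acting delayed death.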
A number is an active result; i = inactive; ? = inconclusive; nt = no result shown; [ ] = remark or other dose. Unless noted, the call rests on the fitted dose curve; in most records, active means well fitted curve in the direction sought with a large enough effect; inconclusive means small, poorly fitted or top-dose-only effect, or another doubt; inactive means no such curve, though single readings can be large; an effect the other way counts as inactive or inconclusive.

SMILES	Sm TGR block	NS1 inh	Pf growth 48h	Shiga toxin inh	CHX counter	Pf growth 96h
Cc1cc(C)c(NC(=O)CN(C)C(=O)c2ccc(OCc3ccccc3)cc2)c(C)c1	i	nt	i	nt	nt	i
CCOc1cc(C(=O)N/N=C(\C)Cc2ccc(OC)cc2)cc(OCC)c1OCC	i	i	i	i	i	i
Cc1ccc(NC(=O)Cn2cnc3sc(C(=O)NCCN(C)C)c(C)c3c2=O)cc1Cl	i	i	?	i	i	12µM
Cc1ccsc1C(=O)OCC(=O)N(C)c1c(N)n(Cc2ccccc2)c(=O)[nH]c1=O	i	nt	i	nt	nt	i
CC(=O)Nc1cc(C(=O)NCc2ccc(F)cc2)ccc1Sc1ccc(C)cc1	i	nt	nt	nt	nt	nt
CCC(C)(C)n1nnnc1CN1CCN(C(c2ccccc2)c2ccccc2)CC1	i	i	7.4µM	i	i	i
O=[N+]([O-])c1ccc(N2CCCCC2)s1	i	nt	i	i	18	i
Cc1nn(S(=O)(=O)c2ccc(C(C)C)cc2)c(C)c1S(=O)(=O)N1CCCCCC1	i	nt	nt	nt	nt	nt
O=C(CN1CCOCC1)c1ccc(Br)cc1	35µM	i	i	i	i	i
COC(=O)C1=C(c2ccc(OC)cc2)OC(=O)C1(C)C	i	i	i	i	i	?
O=S(=O)(NCCc1ccccc1)c1ccccc1Br	nt	nt	nt	i	i	nt
CCc1ccc(CN2CCc3nc(N4CCN(c5ccccc5F)CC4)ncc3C2)cc1	i	nt	nt	nt	nt	nt
COc1cn(-c2ccccc2)nc1C(=O)NCc1ccc(C)cc1	i	i	?	i	i	8.28µM
CC(C)NC(=O)NC(=O)COC(=O)/C=C/c1ccccc1[N+](=O)[O-]	i	nt	i	i	i	i
COc1ccc(CNc2cc(-c3ccc(OC)cc3)nc3nncn23)cc1	i	nt	nt	nt	nt	nt
CCOc1cc(CNC2CCCC2)c(Cl)cc1OCC(=O)Nc1ccccc1	i	i	10µM	i	i	i
COc1ccc(NC(=S)N2CCN(c3ncccn3)CC2)c(OC)c1	i	i	i	i	i	i
CCOc1ccc(NC(=S)Nc2cc(C)[nH]n2)cc1	i	i	i	62.2	26.9	i[5.75 µM]
CCN1C(=O)[C@H]2[C@@H](c3ccc(C)cc3)N3C(=O)N(c4cccc(Br)c4)C(=O)[C@@]3(CC(C)C)[C@H]2C1=O	i	nt	?	nt	nt	14.7µM
COCCNC(=O)c1ccc2c(=O)n(Cc3ccco3)c(SCC(=O)NC3CCCCC3)nc2c1	i	i	i	i	i	?
O=C(CCc1nnc(-c2ccccc2)o1)c1ccc(Cl)cc1	i	i	i	i	i	i
O=C(O)c1cc([N+](=O)[O-])c(Sc2nc3ccccc3[nH]2)c([N+](=O)[O-])c1	1.78µM	i	nt	i	i	i
O=C1CC(C(=O)N2CCC(N3CCC(C(=O)NC4CC4)CC3)CC2)c2ccccc21 (configuration not stated)	39.8µM	i	?	i	i	?
CCOC(=O)N1CCN(C(=O)CN(c2ccccc2F)S(=O)(=O)c2ccc(C)cc2)CC1	i	nt	nt	nt	nt	nt
CC(C)c1ccc(NC(=S)Nc2ccc3[nH]c(=O)[nH]c3c2)cc1	i	i	i	24	i	i
SMILES	Sm TGR block	NS1 inh	Pf growth 48h	Shiga toxin inh	CHX counter	Pf growth 96h
Cc1csc(SCC(=O)Nc2nccs2)n1	i	nt	i	nt	nt	i
O=[N+]([O-])c1ccc(/C=N/NC(=S)Nc2ccccc2F)o1	?	i	i	i	34	i
Oc1c(C=NCc2ccncc2)sc2ccccc12	i	i	i	83.7	46.7	i
CC(C)(C)NC(=O)COC(=O)c1c2c(nc3ccccc13)CCC2	i	i	?	i	i	5.22µM
C=CCSc1nc2c(c(-c3ccsc3)c1C#N)CN(C)CC2	10µM	i	?	i	i	?
C/C(=N/Nc1nc(-c2ccccc2)cc(-c2ccc(F)cc2)n1)c1cccc(N)c1	i	?	?	i	i	i
COc1ccc(-n2nc3cc(C)c(N)c(Br)c3n2)cc1	40µM	i	i	128	63	?
CCc1ccc(NC(=O)CC2C(=O)N(c3ccc(Cl)cc3)C(=O)N2C2CCCC2)cc1 (configuration not stated)	i	nt	nt	i	i	nt
O=C1/C(=C/c2ccco2)SC(=S)N1c1cccnc1	14µM	i	i	i	i	i
COC(=O)N1C(=O)[C@@](c2ccc(OC)cc2)(C(C)C)N1C(=O)OC	28µM	i	i	19	16	i
